Experimental data from PubChem BioAssay (EPA / NIEHS).
Records with an inconclusive call do not appear. Activity calls are given as the source filed them. How the source made its calls: active means hit-call score of the fitted dose curve at least 0.9, where 1 is the maximum; inconclusive means response in the unintended direction; inactive means score below 0.9.

molecular target: human Colony Stimulating Factor 1 Receptor (CSF1R), CSF1R (gene 1436) (UniProt P07333); assay: NVS_ENZ_hCSF1R: NovaScreen (NVS) Enzymatic Assay for human Colony Stimulating Factor 1 Receptor (CSF1R) (AID 2283150)
Sequence (P07333 whole entry, looked up): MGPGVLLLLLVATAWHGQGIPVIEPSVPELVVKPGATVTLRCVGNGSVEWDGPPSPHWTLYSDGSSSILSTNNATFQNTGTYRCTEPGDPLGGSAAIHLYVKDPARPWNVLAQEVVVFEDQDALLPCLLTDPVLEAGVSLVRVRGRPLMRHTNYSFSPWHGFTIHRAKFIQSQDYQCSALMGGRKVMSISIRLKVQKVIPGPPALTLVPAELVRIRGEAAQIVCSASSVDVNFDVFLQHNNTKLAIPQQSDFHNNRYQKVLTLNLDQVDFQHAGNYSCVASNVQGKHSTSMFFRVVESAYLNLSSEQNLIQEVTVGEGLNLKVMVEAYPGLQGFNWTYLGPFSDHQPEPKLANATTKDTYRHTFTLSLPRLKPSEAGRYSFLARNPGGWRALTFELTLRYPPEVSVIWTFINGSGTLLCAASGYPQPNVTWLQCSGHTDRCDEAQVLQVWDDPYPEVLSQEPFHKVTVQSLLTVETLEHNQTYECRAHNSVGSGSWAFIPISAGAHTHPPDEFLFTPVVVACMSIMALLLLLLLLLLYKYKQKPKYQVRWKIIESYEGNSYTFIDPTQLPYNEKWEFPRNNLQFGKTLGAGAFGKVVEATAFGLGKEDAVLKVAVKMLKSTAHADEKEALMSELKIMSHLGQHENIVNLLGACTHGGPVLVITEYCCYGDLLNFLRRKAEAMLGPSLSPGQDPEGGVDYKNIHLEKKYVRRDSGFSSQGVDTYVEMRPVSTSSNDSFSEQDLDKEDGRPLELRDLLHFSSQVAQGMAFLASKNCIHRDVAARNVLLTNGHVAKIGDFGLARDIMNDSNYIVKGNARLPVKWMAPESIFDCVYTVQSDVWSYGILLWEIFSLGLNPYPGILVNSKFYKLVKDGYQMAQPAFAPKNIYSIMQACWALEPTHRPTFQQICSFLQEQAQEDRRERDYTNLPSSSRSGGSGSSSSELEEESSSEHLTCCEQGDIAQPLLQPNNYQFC
Outline: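 Compounds screened in duplicate at 25 uM, then concentration-response (top 50 uM) for those passing threshold such as 30% inhibition; recombinant CSF1R activity measured 1 h post-dosing via fluorescent substrate/product mobility-shift separation, loss of signal versus DMSO.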

Structure (SMILES) | outcome
CCCCCCCCc1ccc(O)cc1 | inactive
ClC1(Cl)C2(Cl)C3(Cl)C4(Cl)C(Cl)(Cl)C5(Cl)C3(Cl)C1(Cl)C5(Cl)C24Cl (configuration not stated) | inactive
Cn1sc(Cl)cc1=O | inactive

molecular target: human Dual Specificity Protein Phosphatase 3 (DUSP3), DUSP3 (gene 1845) (UniProt P51452); assay: NVS_ENZ_hDUSP3: NovaScreen (NVS) Enzymatic Assay for human Dual Specificity Protein Phosphatase 3 (DUSP3) (AID 2283152);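 further: phosphatase activity of recombinant human DUSP3 on a fluorogenic substrate without cells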
Sequence (P51452 whole entry, looked up): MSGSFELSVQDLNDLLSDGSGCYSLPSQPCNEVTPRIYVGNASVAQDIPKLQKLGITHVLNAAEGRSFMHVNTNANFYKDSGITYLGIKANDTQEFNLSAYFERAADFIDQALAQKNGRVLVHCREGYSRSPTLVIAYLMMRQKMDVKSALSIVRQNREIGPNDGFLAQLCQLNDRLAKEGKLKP
Outline: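 Cell-free fluorescence-intensity enzyme activity assay with recombinant protein and substrate; loss of signal fitted relative to DMSO baseline. Primary screen in duplicate at 25 uM, actives then run in concentration series; measured 0 h after dosing.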

Structure (SMILES) | AC50 | outcome
Nc1cccc2ccccc12 | 17 µM (active) | 
CCOP(=S)(OCC)SCSP(=S)(OCC)OCC | 6.76 µM (active) | 
COc1cc(-c2ccc(N)c(OC)c2)ccc1N | 7.49 µM (active) | 
ClC1(Cl)C2(Cl)C3(Cl)C4(Cl)C(Cl)(Cl)C5(Cl)C3(Cl)C1(Cl)C5(Cl)C24Cl (configuration not stated) |  | inactive
O=C(O)C(F)(F)C(F)(F)C(F)(F)C(F)(F)C(F)(F)C(F)(F)C(F)(F)C(F)(F)C(F)(F)C(F)(F)F | 2.72 µM (active) | 
COP(=S)(OC)Oc1ccc(S(=O)(=O)N(C)C)cc1 | 7.43 µM (active) | 
Nc1ncc([N+](=O)[O-])s1 | 2.36 µM (active) | 
COP(=S)(OC)Oc1c(Cl)cc(C)cc1Cl | 20.9 µM (active) | 
CCOP(=S)(OCC)Oc1nc(Cl)c(Cl)cc1Cl | 6.51 µM (active) | 
C=C(C)C(=O)[O][Sn]([CH2]CCC)([CH2]CCC)[CH2]CCC | 10.9 µM (active) | 
COP(=S)(OC)Oc1cc(Cl)c(Cl)cc1Cl | 11.8 µM (active) | 

molecular target: human Elastase, ELANE (gene 1991) (UniProt P08246); assay: NVS_ENZ_hElastase: NovaScreen (NVS) Enzymatic Assay for human Elastase (AID 2283153)
Sequence (P08246 whole entry, looked up): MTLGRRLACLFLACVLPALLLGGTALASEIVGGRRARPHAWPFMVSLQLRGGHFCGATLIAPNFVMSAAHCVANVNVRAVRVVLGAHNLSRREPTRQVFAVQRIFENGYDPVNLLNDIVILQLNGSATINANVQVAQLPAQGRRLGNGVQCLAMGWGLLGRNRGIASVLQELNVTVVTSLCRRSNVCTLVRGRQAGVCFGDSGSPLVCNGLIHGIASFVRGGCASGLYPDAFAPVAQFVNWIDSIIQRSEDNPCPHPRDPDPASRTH
Outline: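 Concentration-response to 50 uM max, run singly for chemicals passing a threshold (e.g., 30% inhibition) in a duplicate 25 uM single-point screen. Neutrophil-derived human elastase, absorbance read-out of enzyme activity at 1.5 h; DMSO baseline.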

Structure (SMILES) | AC50 | outcome
COc1cc(-c2ccc(N)c(OC)c2)ccc1N | 20.5 µM (active) | 
ClC1(Cl)C2(Cl)C3(Cl)C4(Cl)C(Cl)(Cl)C5(Cl)C3(Cl)C1(Cl)C5(Cl)C24Cl (configuration not stated) | 1.1 µM (active) | 
O=C(O)C(F)(F)C(F)(F)C(F)(F)C(F)(F)C(F)(F)C(F)(F)C(F)(F)C(F)(F)C(F)(F)C(F)(F)F | 13.5 µM (active) | 
C=C(C)C(=O)[O][Sn]([CH2]CCC)([CH2]CCC)[CH2]CCC |  | inactive
Cn1sc(Cl)cc1=O |  | inactive

molecular target: human Esterase Plasma (ES), BCHE (gene 590) (UniProt P06276); assay: NVS_ENZ_hES: NovaScreen (NVS) Enzymatic Assay for human Esterase Plasma (ES) (AID 2283157)
Sequence (P06276 whole entry, looked up): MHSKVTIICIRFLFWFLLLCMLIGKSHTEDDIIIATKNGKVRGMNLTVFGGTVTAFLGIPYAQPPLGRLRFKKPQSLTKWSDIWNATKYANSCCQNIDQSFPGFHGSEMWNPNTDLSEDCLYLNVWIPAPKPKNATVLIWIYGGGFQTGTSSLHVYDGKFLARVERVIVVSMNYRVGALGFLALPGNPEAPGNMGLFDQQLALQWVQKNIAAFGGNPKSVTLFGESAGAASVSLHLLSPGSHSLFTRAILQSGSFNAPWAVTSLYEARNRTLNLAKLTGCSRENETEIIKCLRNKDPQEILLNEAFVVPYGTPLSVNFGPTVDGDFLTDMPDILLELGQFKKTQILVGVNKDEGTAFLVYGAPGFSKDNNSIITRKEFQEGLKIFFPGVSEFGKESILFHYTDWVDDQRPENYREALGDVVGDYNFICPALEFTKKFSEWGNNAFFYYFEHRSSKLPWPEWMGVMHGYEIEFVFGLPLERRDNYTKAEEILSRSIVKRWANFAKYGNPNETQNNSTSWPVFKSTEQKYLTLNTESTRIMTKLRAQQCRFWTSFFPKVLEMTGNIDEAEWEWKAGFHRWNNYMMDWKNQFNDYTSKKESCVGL
Outline: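 Primary single-concentration screen at 25 uM in duplicate, then concentration-response to a 50 uM top dose. Human plasma esterase activity detected colorimetrically after 0.25 h incubation, with DMSO as baseline.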

Structure (SMILES) | outcome | AC50
CCOP(=S)(OCC)SCSP(=S)(OCC)OCC | inactive | 
CC(=O)[O][Hg][c]1ccccc1 | inactive | 
CCC(=O)C(CC(C)N(C)C)(c1ccccc1)c1ccccc1 (configuration not stated) |  | 15.6 µM (active)
O=C(O)C(F)(F)C(F)(F)C(F)(F)C(F)(F)C(F)(F)C(F)(F)C(F)(F)C(F)(F)C(F)(F)C(F)(F)F | inactive | 
COP(=S)(OC)Oc1ccc(S(=O)(=O)N(C)C)cc1 |  | 20 µM (active)
CCN1CCC2(CC1)COc1cc3c(cc12)N(C(=O)c1ccc(-c2ccc(-c4nnc(C)o4)cc2C)cc1)CC3 |  | 28.3 µM (active)
CCOP(=S)(OCC)Oc1nc(Cl)c(Cl)cc1Cl |  | 25 µM (active)
Cn1sc(Cl)cc1=O | inactive | 
